The target in the test is CA8. The experiment in a line: pooled miR-30 sensor sort-seq; sequence = guide strand. As to conditions: shRNA.
With TTCGAAATTCTTCTATCTGTAG, the sensor-assay potency score (higher = more potent) was -0.338.
To TGCAACTATGAATCCTAGCAGC belongs -0.939.
To AAAAGCTTTGAAATTAACCGTG belongs -0.175.
Regarding TTCATATTAATAACAACTCTGG, the sensor-assay potency score (higher = more potent) is -0.115.
With TTGGTGACTTCACAGTCTCGGC the figure was -0.936; with AAATTCTTCTATCTGTAGCTGG, 0.0203; with AAAGCTTTGAAATTAACCGTGT, 0.986.
Turning to TATCTGAACAAACAGAGCAATG, the sensor-assay potency score (higher = more potent) is -1.69.
With TTAGGTTAATAGGAGACTGGTA the figure was -0.274; with TTTGACTTCAGGATAACCTGAA, 0.794; with TTTGAGGATAAACTGAAGGTGC, -0.117.
The sequence TTTCTTTGGAATATACAGCCAT came in with a sensor-assay potency score (higher = more potent) of 0.203.
To TAGATGAAGACAAACAACGCAG belongs 0.00396; to TATCGGAATAATATCCAGGTGA, -0.367; to TTAACATGTGTCCTCAGCCTTC, -1.15.
With TATAGGACCATTGTCTTCCTCC the figure was -0.229.
With TAACACATGATATATATTCATA the figure was -0.982; with TTGACTTCAGGATAACCTGAAT, -1.18; with TTCTTCTATCTGTAGCTGGGAT, -0.262.
Turning to TAACCTGAATGGTATGTCCATC, the sensor-assay potency score (higher = more potent) was -1.33.
To ATTAGCATCAGGAAACACCAGA belongs -0.642.

For the origin of these results see the OligoGym collection.
Further: reference of the scale not given here.
